Laboratory results published in PubChem BioAssay AID1851 (National Center for Advancing Translational Sciences (NCATS), 2009).
The whole screen tested about 16,000 compounds, of which about 5,800 (36%) were called active. About 23% were inconclusive and are not listed. Some of the results follow. More than one record can exist for a structure, and the calls need not agree. Values without a mark were called inactive. Calls come from the whole dose curve; as a rule, active = well fitted curve in the direction sought with a large enough effect; inconclusive = small, poorly fitted or top-dose-only effect, or effect the other way; inactive = no such curve, though single readings can be large or run the other way.

What follows are molecules tested against Cytochrome P450 2C19 (Homo sapiens) (UniProt P33261) (assay: Cytochrome panel assay with activity outcomes). Conditions: recombinant CYP, pro-luciferin dealkylation, luminescence, p450-cyp2c19; series mostly up to 57.1 µM; activity, negative = inhibition: at the top concentration.
Chain of Cytochrome P450 2C19 (Homo sapiens) (P33261 whole entry, looked up): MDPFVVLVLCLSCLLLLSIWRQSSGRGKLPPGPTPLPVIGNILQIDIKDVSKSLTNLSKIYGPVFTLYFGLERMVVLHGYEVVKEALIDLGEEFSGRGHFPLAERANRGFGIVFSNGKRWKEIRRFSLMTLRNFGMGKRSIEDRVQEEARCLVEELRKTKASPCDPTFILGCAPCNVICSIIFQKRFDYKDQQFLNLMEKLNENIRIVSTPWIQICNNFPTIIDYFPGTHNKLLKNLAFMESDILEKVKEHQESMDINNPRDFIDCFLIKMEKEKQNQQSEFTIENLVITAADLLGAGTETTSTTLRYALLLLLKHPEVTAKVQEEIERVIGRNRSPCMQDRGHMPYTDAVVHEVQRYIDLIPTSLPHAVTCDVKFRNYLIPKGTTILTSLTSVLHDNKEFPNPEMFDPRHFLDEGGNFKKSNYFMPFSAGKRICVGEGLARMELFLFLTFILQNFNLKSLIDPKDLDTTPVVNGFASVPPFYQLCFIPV
% is set by controls: 0 for no effect and ±100 for the full control effect.

| Compound | activity, negative = inhibition | AC50 |
| --- | --- | --- |
| N#C/C(=C\c1ccc(N2CCCC2)c([N+](=O)[O-])c1)c1nc2ccccc2[nH]1 | – | 1 µM (active) |
| CCCS(=O)(=O)N1CCCC(C(=O)NCCN(C)Cc2ccccc2)C1 (centres undefined) | -12.9% | – |
| Oc1c(C(O)(c2ccccc2)c2ccc3ccccc3c2O)ccc2ccccc12 | – | 0.794 µM (active) |
| CS(=O)(=O)Nc1cccc(-c2nc(Nc3ccccc3)c3ccccc3n2)c1 | – | 10 µM (active) |
| CN1CCN(c2ncc3nc(-c4cccs4)c(=O)n(C[C@H]4CCCO4)c3n2)CC1 | -16.1% | – |
| COc1ccc([C@H](O)c2ccccn2)cc1 | -15.9% [at 11.4 µM] | – |
| Cc1cc(OC(=O)c2ccccc2Cl)cc(=O)n1C | – | inactive |
| O=[N+]([O-])c1ccc(S(=O)(=O)Cc2ccccc2)c2nonc12 | – | 3.16 µM (active) |
| O=C(COc1ccc(Cl)cc1)Nc1ccc(N2CCN(C(=O)c3ccco3)CC2)cc1 | -27.1% | – |
| CN(Cc1ccco1)c1ncncc1-c1cccnc1 | – | 10 µM (active) |
| CCOc1ccc2[nH]c(=O)c(CN(CCc3ccccc3)C(=O)N3CCCC3)cc2c1 | – | 20 µM (active) |
| CCC#CCOCC(=O)Nc1ccccc1 | 1.66% | – |
| Clc1ccc(-c2nnc(-c3ccco3)o2)cc1 | – | 20 µM (active) |
| Cc1noc(C)c1-c1nc(NCc2cccs2)c2ccccc2n1 | -38.6% | – |
| COC(=O)c1cc(NS(=O)(=O)c2ccc(N3CCCCCC3)c([N+](=O)[O-])c2)cc(C(=O)OC)c1 | – | 5.62 µM (active) |
| COc1ccccc1C1(CC(=O)Nc2nccs2)CCOC(C(C)C)C1 (centres undefined) | – | 1.58 µM (active) |
| COc1ccc(C(O)c2nccn2Cc2ccccc2)cc1 (centres undefined) | – | 5.01 µM (active) |
| COc1ccccc1-c1cncnc1NCc1cccc(C)c1 | – | 0.398 µM (active) |
| COc1cccc(Cn2c(=O)c(-c3ccccc3)nc3cnc(N(C)C)nc32)c1 | -36% | – |
| C/C(=N\N=C1\NC(=O)CC(C(=O)O)S1)c1cccs1 (centres undefined) | 22.1% | – |
| COC(=O)C1=C(C)NC(C)=C([N+](=O)[O-])[C@H]1c1ccccc1C(F)(F)F | – | 0.158 µM (active) |
| CCN1C(=O)[C@H]2[C@H]3[C@H](O)[C@H](O)C/C(=N/O[C@@H](C)c4cn([C@H]5COC[C@H]5O)nn4)[C@@H]3CC[C@@H]2C1=O | 27.9% [at 11.4 µM] | – |

| Compound | activity, negative = inhibition | AC50 |
| --- | --- | --- |
| COC(=O)CSc1nnc(CNc2ccc(Cl)cc2)n1-c1ccccc1 | – | 5.01 µM (active) |
| CCOC(=O)C1C(=O)C=C(/C=C/c2ccccc2)CC1c1ccc(Cl)cc1 (centres undefined) | – | 8.91 µM (active) |
| CCCn1c(-c2ccccc2)nc2c(=O)n(C)c(=O)[nH]c21 | -28.4% | – |
| Cc1ccc(C)c(CN2C(=O)C3CCCN3c3ccc(C#N)cc32)c1 (centres undefined) | – | 3.16 µM (active) |
| CN(C)c1ccc(-c2nc(Nc3ccncc3)c3ccccc3n2)cc1 | – | 10 µM (active) |
| COc1ccc(CNc2ccnc(-c3cccc(NS(C)(=O)=O)c3)n2)c(OC)c1 | – | 15.8 µM (active) |
| COc1ccc(-n2c(=O)c(-c3cccs3)nc3cncnc32)cc1 | – | 15.8 µM (active) |
| COc1cc(CC(=O)O)c(C(C)=O)cc1OC | -25.3% | – |
| Cc1cccc2cc(CN(Cc3ccccc3)C(=O)c3cccc(F)c3)c(Cl)nc12 | – | 2.82 µM (active) |
| C=C1c2cccc(O)c2C(O)=C2C(=O)[C@@]3(O)C(O)=C(C(N)=O)C(=O)[C@@H](N(C)C)[C@@H]3[C@@H](O)[C@H]12 | -9.19% [at 25.6 µM] | – |
| CCn1c(C)nc2cc(C(=O)NNS(=O)(=O)c3ccccc3F)ccc21 | -12.6% | – |
| Cc1cc(OC(=O)c2ccc(Cl)cc2)cc(=O)n1C | -7.64% | – |
| CC1=CC(=O)CC(C)(C)[C@]1(O)/C=C\C(C)=C\C(=O)O | -25.7% [at 11.4 µM] | – |
| O=C1NC(c2ccccc2)=NC1(NS(=O)(=O)c1ccccc1)C(F)(F)F (centres undefined) | 9.27% | – |
| Nc1ccc(S(=O)(=O)NCCS(=O)(=O)O)cc1 | 22.1% [at 11.4 µM] | – |
| CO/N=C(/C)CCC(=O)OC[C@@H]1O[C@H](C#Cc2ccccc2)C=C[C@@H]1Oc1ccc(C)cc1 | – | 3.98 µM (active) |
| C=CCSc1nc(C)cc(/C=C\c2ccccc2)c1C#N | – | 5.62 µM (active) |
| O=C(O)c1nnsc1COCc1ccccc1 | 2.27% [at 11.4 µM] | – |
| CCN(C(=O)Cn1c(=O)oc2ccccc21)c1cccc(C(F)(F)F)c1 | – | 3.55 µM (active) |
| CCN(CC)c1ccc2c(Cl)cc(=O)oc2c1 | – | 11.2 µM (active) |
| Cn1c(=S)c2[nH]c(SCc3cccnc3)nc2n(C)c1=O | 23.1% [at 11.4 µM] | – |
| CCOC(=O)c1nc2sc(C)c(C)c2c(=O)[nH]1 | – | 10 µM (active) |

| Compound | activity, negative = inhibition | AC50 |
| --- | --- | --- |
| CCCc1nc2ccccc2c(C(=O)OCC(=O)Nc2cccc(S(=O)(=O)N3CCOCC3)c2)c1CC | – | 3.55 µM (active) |
| CS(=O)(=O)N1CCC2(CCN(C(=O)Nc3cccc(F)c3)CC2)CC1 | 28.3% | – |
| Cc1ccccc1C(=O)N1CCN(c2ccc([N+](=O)[O-])c(NCc3ccco3)c2)CC1 | – | 3.16 µM (active) |
| CCn1c(CC(C)C)n[nH]c1=S | 16% | – |
| CCOC(=S)NC(=O)c1sc2ccccc2c1Cl | – | 3.16 µM (active) |
| COc1ccc(Cl)cc1N=Nc1ncc[nH]1 | – | inactive |
| CCC(=O)NNc1cc(=O)c2c(=O)n(C)c(=O)n(C)c2[nH]1 | 9.13% | – |
| NNC(=O)CCSc1ccccc1 | – | 3.98 µM (active) |
| C[C@@H](N1CCOCC1)[C@@](O)(c1ccccc1)c1ccccn1 | 5.67% [at 11.4 µM] | – |
| CN(CCCNC(=O)C1CCC(=O)N1Cc1ccccc1Cl)c1ccccc1 (centres undefined) | – | 10 µM (active) |
| CNc1nc(C)cc(C)c1S(=O)(=O)c1ccc(C)cc1 | – | 0.631 µM (active) |
| CN1CCc2c(cc(O)c(O)c2Cl)[C@H](c2cccc(Cl)c2)C1 | -27.1% | – |
| Cc1ccc(S(=O)(=O)NNc2ccccc2)cc1 | – | 2.82 µM (active) |
| CCOc1cc(/C=C2\N=C(C)OC2=O)cc(Br)c1OCC(=O)OC | -28.7% | – |
| C[C@@H](CSC(=N)N)C(N)=O | 27.2% [at 11.4 µM] | – |
| COCCn1c(=O)c(-c2cc(F)cc(F)c2)nc2cnc(N3CCN(C)CC3)nc21 | -24.9% | – |
| CC(=O)OC[C@@H]1O[C@@H](O/N=C2/C[C@@H](O)[C@@H](O)[C@@H]3[C@@H]4C(=O)N(c5cccc(Oc6ccccc6)c5)C(=O)[C@H]4CC[C@@H]23)[C@H](OC(C)=O)[C@H](OC(C)=O)[C@@H]1OC(C)=O | -22% [at 11.4 µM] | – |
| COc1ccc(N2C(=O)c3ccccc3NC2c2ccc(OC)c(CSc3ccccn3)c2)cc1 (centres undefined) | – | 0.891 µM (active) |
| CCOc1ccc(N2C(=O)/C(=C/c3cc(OC)c(OC)c(OC)c3)N(CC(=O)OC)C2=S)cc1 | – | 3.55 µM (active) |
| O=P(O)(CCc1ccccc1)C(O)c1ccccc1 (centres undefined) | -48.5% | – |
